The source of these data is PubChem BioAssay.

The nature of test [1]: E. coli DRC41 culture turbidity changes, primary screen, E. coli filamentation inducer project, strain DRC41, OD650, 48 h (AID 1152).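 Also: E. coli MC1000 strain DRC41 lacking acrAB efflux pump and sulA.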 Particulars: E. coli DRC41 (acrAB sulA), higher = more signal, called active from +8 up or from −8 down.
A short description of test [2]: small-molecule binders of probe aLefty1, primary screen, biochemical, small-molecule microarray, 635/667 nm fluorescence (AID 1153).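 Also: score merges spot fluorescence with signal-to-noise ratio from the scanned slide images.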 Particulars: higher = more signal.
The nature of test [3]: PSAC antagonists in infected red cells, primary screen, cell-based, P. falciparum Indochina, OD700, 1 h (AID 1154). Particulars: P. falciparum Indochina infected RBC osmotic lysis, higher = more signal, called active from +8 up or from −8 down.
The nature of test [4]: PSAC antagonists in infected red cells, primary screen, cell-based, P. falciparum Indochina, OD700, 2 h (AID 1155).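 Also: lysis reports solute entry through the parasite surface anion channel PSAC; channel blockers reduce lysis of infected cells.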 To be noted: P. falciparum Indochina infected erythrocytes, osmotic lysis OD700; higher = more signal, called active from +8 up or from −8 down.
Test [5] can be described thus: osmotic lysis modulators in infected erythrocytes, primary screen, PSAC antagonist project, cell-based, P. falciparum Indochina, OD700, 3 h (AID 1156). To be noted: higher = more signal, called active from +8 up or from −8 down.
A short description of test [6]: PSAC antagonists in infected red cells, primary screen, cell-based, P. falciparum Indochina, OD700, 18 h (AID 1157). To be noted: P. falciparum Indochina infected erythrocytes, osmotic lysis OD700, 18 h; higher = more signal, called active from +8 up or from −8 down.
Test [7] can be described thus: modulators of S6 phosphorylation in cells, primary screen, cell-based, A549, cytoblot, luminescence, serum-stimulated (AID 1158).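 Also: serum-stimulated A549 lung adenocarcinoma cells; signal is phosphorylated S6 detected by cytoblot immunostaining with HRP secondary.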 To be noted: A549 phospho-S6 cytoblot, 5 h, higher = more signal.
Test [8] addresses NADPH oxidase 2 (Homo sapiens) (UniProt P04839). Description: NOX2-dependent H2O2 signal modulators, primary screen, NOX inhibitor project, cell-based, HEK293-NOX2, PMA-stimulated, Amplex Red fluorescence (AID 1159). Also: test concentration not given here. Particulars: 45 min, higher = more signal, called active from +8 up or from −8 down.
In test [9] the target is NADPH oxidase 4 (Homo sapiens) (UniProt Q9NPH5). As to the kind of experiment: NOX4-dependent H2O2 signal modulators, primary screen, NOX inhibitor project, cell-based, HEK293-NOX4, tetracycline-induced, Amplex Red fluorescence (AID 1160). To be noted: 45 min, higher = more signal, called active from +8 up or from −8 down.
In test [10] the target is NADPH oxidase 5 (Homo sapiens) (UniProt Q96PH1). As to the kind of experiment: NOX5-dependent H2O2 signal modulators, primary screen, NOX inhibitor project, cell-based, HEK293-NOX5, Amplex Red fluorescence (AID 1161). Particulars: HEK293-NOX5, ionomycin, 45 min, higher = more signal.
Test [11] can be described thus: A549 cell viability effects, profiling panel, calcein-AM fluorescence, 48 h, basal (AID 1162). Also: test concentration not given here. Particulars: higher = more signal.
A short description of test [12]: adipocyte viability effects, profiling panel, cell-based, 3T3-L1 adipocytes, calcein-AM fluorescence, 48 h, basal (AID 1163). Also: test concentration not given here. Particulars: 3T3-L1 adipocytes viability, higher = more signal.
A short description of test [13]: HepG2 cell viability effects, profiling panel, calcein-AM fluorescence, 48 h, basal (AID 1164). Also: test concentration not given here. To be noted: higher = more signal.
The nature of test [14]: MM1S cell viability effects, profiling panel, calcein-AM fluorescence, 48 h, basal (AID 1165).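 Also: viability of MM1S multiple myeloma cells under basal unstimulated conditions; test concentration not given here.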 To be noted: higher = more signal.
The nature of test [15]: basal RPMI8226 viability, no added stimulus, profiling panel, cell-based, calcein-AM fluorescence, 48 h, PK04 Diversity Set (AID 1166).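 Also: cells grown under basal conditions without added stimulus; test concentration not given here.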 To be noted: RPMI8226 myeloma viability, higher = more signal.
A short description of test [16]: basal HepG2 mitochondrial membrane potential changes, profiling panel, cell-based, JC-1 fluorescence, 24 h, 100 nL compound (AID 1167). Also: test concentration not given here. Particulars: higher = more signal.
Test [17] in a line: basal 3T3-L1 adipocyte mitochondrial potential changes, profiling panel, cell-based, JC-1 fluorescence, 3T3-L1 adipocytes, 24 h, 100 nL compound (AID 1168). Also: test concentration not given here. Particulars: JC-1 mitochondrial fluorescence, higher = more signal, called active from +8 up or from −8 down.
Test [18] in a line: basal RPMI8226 mitochondrial membrane potential changes, profiling panel, cell-based, JC-1 fluorescence, 24 h, 100 nL compound (AID 1169). Also: test concentration not given here. To be noted: RPMI8226 myeloma, JC-1 mitochondrial potential fluorescence, higher = more signal.
A short description of test [19]: basal MM1S mitochondrial membrane potential changes, profiling panel, cell-based, JC-1 fluorescence, 24 h, 100 nL compound (AID 1170). Also: test concentration not given here. To be noted: higher = more signal.
Test [20] can be described thus: A549 lung cancer cell viability effects, profiling panel, resazurin fluorescence, 24 h, PK04 Diversity Set (AID 1171). Also: test concentration not given here. To be noted: higher = more signal, called active from +8 up or from −8 down. (In general: Alamar Blue is a resazurin reagent that responds to reducing activity.)

Active and inactive are the calls of the source.

Sequence of NADPH oxidase 4 (Homo sapiens) (Q9NPH5 whole entry, looked up): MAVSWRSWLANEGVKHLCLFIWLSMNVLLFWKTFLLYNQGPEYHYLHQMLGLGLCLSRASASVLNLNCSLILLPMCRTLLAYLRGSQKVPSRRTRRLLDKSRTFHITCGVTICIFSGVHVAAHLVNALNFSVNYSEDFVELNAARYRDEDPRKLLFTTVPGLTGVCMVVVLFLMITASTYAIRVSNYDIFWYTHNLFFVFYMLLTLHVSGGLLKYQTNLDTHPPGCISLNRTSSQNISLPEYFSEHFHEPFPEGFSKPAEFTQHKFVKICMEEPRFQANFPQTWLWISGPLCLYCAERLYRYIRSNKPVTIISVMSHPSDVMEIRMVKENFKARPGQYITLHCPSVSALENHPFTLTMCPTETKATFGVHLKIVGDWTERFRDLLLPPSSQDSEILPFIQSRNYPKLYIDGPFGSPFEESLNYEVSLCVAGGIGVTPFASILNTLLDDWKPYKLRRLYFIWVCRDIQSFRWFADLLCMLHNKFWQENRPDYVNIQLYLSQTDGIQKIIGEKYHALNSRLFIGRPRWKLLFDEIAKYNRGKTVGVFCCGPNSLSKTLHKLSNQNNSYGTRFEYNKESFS
Sequence of NADPH oxidase 5 (Homo sapiens) (Q96PH1 whole entry, looked up): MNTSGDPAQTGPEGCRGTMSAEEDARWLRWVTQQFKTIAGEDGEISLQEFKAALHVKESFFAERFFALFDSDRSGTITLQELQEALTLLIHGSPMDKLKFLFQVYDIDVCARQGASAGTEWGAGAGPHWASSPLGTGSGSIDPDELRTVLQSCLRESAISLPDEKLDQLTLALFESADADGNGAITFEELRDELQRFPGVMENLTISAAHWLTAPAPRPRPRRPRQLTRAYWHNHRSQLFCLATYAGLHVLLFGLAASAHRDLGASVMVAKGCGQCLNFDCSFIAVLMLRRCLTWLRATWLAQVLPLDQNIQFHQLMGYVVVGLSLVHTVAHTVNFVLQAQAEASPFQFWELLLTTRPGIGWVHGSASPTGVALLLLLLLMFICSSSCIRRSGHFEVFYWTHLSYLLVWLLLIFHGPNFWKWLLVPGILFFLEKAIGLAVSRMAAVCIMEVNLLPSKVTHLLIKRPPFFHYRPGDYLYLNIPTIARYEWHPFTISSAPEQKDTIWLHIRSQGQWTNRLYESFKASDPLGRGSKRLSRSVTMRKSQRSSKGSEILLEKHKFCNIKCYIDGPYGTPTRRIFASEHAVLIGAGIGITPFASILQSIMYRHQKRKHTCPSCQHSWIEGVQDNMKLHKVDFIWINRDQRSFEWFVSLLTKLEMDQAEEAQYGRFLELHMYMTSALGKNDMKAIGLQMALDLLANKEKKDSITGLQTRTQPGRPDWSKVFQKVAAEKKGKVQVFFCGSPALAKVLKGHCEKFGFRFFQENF
Sequence of NADPH oxidase 2 (Homo sapiens) (P04839 whole entry, looked up): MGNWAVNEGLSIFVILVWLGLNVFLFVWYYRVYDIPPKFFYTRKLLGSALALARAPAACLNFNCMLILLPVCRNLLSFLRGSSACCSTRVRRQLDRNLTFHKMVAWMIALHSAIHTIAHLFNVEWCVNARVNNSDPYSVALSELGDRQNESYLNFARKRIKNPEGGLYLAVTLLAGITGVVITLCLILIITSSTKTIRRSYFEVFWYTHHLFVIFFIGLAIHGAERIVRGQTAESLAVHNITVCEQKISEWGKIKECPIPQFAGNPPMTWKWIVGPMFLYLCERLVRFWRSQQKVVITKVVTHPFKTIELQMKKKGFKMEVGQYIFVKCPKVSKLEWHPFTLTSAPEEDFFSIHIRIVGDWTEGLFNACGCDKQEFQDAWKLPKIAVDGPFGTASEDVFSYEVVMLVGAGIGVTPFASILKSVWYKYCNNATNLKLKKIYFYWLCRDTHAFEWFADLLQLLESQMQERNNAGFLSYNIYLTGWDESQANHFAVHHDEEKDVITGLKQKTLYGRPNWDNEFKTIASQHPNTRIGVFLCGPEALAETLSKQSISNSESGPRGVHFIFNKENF

As to `O=C1[C@H]2[C@H]3[C@H](O)[C@H](O)CC(=NOC[C@@H](O)COCc4ccco4)[C@H]3CC[C@H]2C(=O)N1C[C@@H]1CCCO1`, the z-score in test [1] is -0.362 (inactive); in test [3], 0.342 (inactive); in test [4], 0.276 (inactive); in [5] it was -0.425 (inactive); in test [6] it was 0.33 (inactive); in [7], -0.637. Besides, the z-score in [8] was 0.276 (inactive); in test [9], 0.557 (inactive); in test [10] it was -0.0426; in test [11], -0.0501; in [12], -1.11; in [13], -1.22. For the same molecule, the z-score in test [14] is 0.313; in [15], -0.907; in [16], -0.809; in test [17] it was -0.605 (inactive); in test [18] it was -0.271; in test [19], -0.278. The z-score in test [20] is 0.622 (inactive). The composite z-score in [2] is -0.324.
`Cn1c(=O)n2n(c1=O)[C@H]1[C@H](O)[C@@H]3O[C@@H]3C(=NOCc3ccccc3)[C@H]1CC2`: the z-score is -0.022 (inactive) in test [1]; -0.347 (inactive) in [3]; 0.0184 (inactive) in [4]; -0.432 (inactive) in test [5]; 0.206 (inactive) in test [6]; -0.807 in [7]. The z-score in test [8] was 0.265 (inactive); in test [9], 0.456 (inactive); in test [10], 0.632; in [11], 0.102; in [12], -0.48; in [13], 0.316. For the same molecule, the z-score in test [14] was 0.0846; in test [15], -0.548; in test [16], -0.141; in test [17], -0.383 (inactive); in test [18], -0.0104; in test [19], -0.338. Moreover, in test [20], the z-score is -0.508 (inactive). Also, the composite z-score in test [2] was -0.0501.
On to `COC(=O)CC=C[C@H](C)[C@@H](OCc1cccc(Br)c1)[C@@H](C)[C@H](OC)C1CCCCC1`, for which the z-score in [1] is -0.533 (inactive); in test [3], 1.82 (inactive); in test [4], 0.675 (inactive); in test [5], -0.0293 (inactive); in test [6], 0.686 (inactive); in [7] it was 0.433. In addition, the z-score is -0.453 (inactive) in test [8]; 0.286 (inactive) in test [9]; 0.664 in test [10]; 0.836 in test [11]; 0.128 in test [12]; 1.21 in test [13]. Moreover, the z-score in test [14] was -2.16; in [15], -0.474; in [16], 0.918; in [17] it was 0.831 (inactive); in test [18], 0.00209; in [19], -0.324. In addition, the z-score in test [20] was 0.0303 (inactive). This molecule returned a composite z-score in test [2] of -0.333.
With `CC(=O)OC[C@H]1OC(ON=CC[C@@H]2C=C[C@H](OC(C)=O)[C@@H](COC(C)=O)O2)[C@H](OC(C)=O)[C@@H](OC(C)=O)[C@@H]1OC(C)=O` (stereo not given in full), the z-score is -0.0016 (inactive) in test [1]; 0.202 (inactive) in test [3]; 0.0995 (inactive) in [4]; 0.153 (inactive) in [5]; 0.22 (inactive) in test [6]; -0.999 in test [7]. The z-score in test [8] was 0.00176 (inactive); in test [9], 0.186 (inactive); in test [10], 0.0378; in test [11], -0.49; in test [12], -0.403; in test [13] it was -1.12. Also, the z-score in [14] was -0.092; in [15], -0.878; in test [16], 0.0783; in test [17], -2.76 (inactive); in test [18], -0.796; in [19], 0.23. Also, in test [20], the z-score is 0.103 (inactive). The composite z-score in [2] came out at 0.315.
`Cc1ccc(S(=O)(=O)N[C@@H]2COC(=O)[C@@H](C)COC(=O)CC=C[C@H]2C)cc1`: the z-score in [1] is -0.891 (inactive); in test [3] it was 0.124 (inactive); in test [4] it was 0.279 (inactive); in test [5], -0.305 (inactive); in test [6], -0.113 (inactive); in [7], -0.0223. The z-score in test [8] was -1.19 (inactive); in [9], -1.59 (inactive); in test [10] it was -0.728; in test [11] it was -0.168; in test [12], 0.996; in test [13], 0.617. For the same molecule, the z-score in test [14] is 0.0281; in [15], 0.587; in test [16], 0.0622; in [17] it was -0.396 (inactive); in test [18] it was 0.62; in test [19], 0.743. In test [20], the z-score is 0.0709 (inactive). The composite z-score in test [2] was -0.103.
